This note sets out measurements from PubChem BioAssay (Tox21).

“And” between values parts separate entries of the source, which are not always exact repeats. Equal values may be shown once. Inconclusive results are not listed. Where a structure was tested more than once in an assay, its records may differ in their call. The source made the active and inactive calls. Calls come from the whole dose curve; as a rule, active = well fitted cell-killing curve with a large enough effect in the repeat runs; inconclusive = weak or mixed curves, or effect the other way; inactive = flat fitted curve, though single readings scatter.
% is set by controls: 0 for no effect and ±100 for the full control effect; potency is the fitted concentration of half-maximal effect.

This assay is described as follows: Nuclear factor erythroid 2-related factor 2/antioxidant responsive element (Nrf2/ARE) small molecule agonists: qHTS cell viability counter screen in human keratinocytes (AID 1919968). Note: nearly all actives have a fitted effect of over 55% in size. The settings on record: KeratinoSens HaCaT ARE cells viability, CellTiter-Fluor, 24 h; series mostly up to 92.4 µM; activity change, negative = cytotoxicity: at the top concentration. The text has this:
U.S. Tox21 Program National Center for Advancing Translational Sciences [NCATS] Division of Preclinical Innovation [DPI] U.S. Environmental Protection Agency [EPA] National Institutes of Environmental Health Sciences [NIEHS] National Toxicology Program [NTP] U.S. Food and Drug Administration [FDA] Tox21 Assay Overview: Oxidative stress has been implicated in the pathogenesis of a variety of diseases ranging from cancer to neurodegeneration. The antioxidant response element (ARE) signaling pathway plays an important role in the amelioration of oxidative stress. The KeratinoSens (Givaudan, Switzerland) is an in vitro test method which quantifies luciferase induction as a measure of activation of Keap1-Nrf2-antioxidationt/electrophile response element (ARE) dependant pathway in HaCaT human keratinocytes stably transfected with a selectable plasmid. The KeratinoSens assay is a cell-based assay with a reporter cell line to detect potential skin sensitizers by their ability to induce the Nrf2/ARE-response. The activation of the report gene under culture conditions can be detected by ONE-Glo Luciferase Assay System (Promega, Madison, WI). This cell line has been used to screen the Tox21 10K compound library to identify agonists that induce oxidative stress. The cytotoxicity of the Tox21 compound library against the KS-ARE cell line was tested in parallel by measuring the cell viability using CellTiter- Fluor assay system (Promega, Madison, WI) in the same wells.
Tox21 Assay Protocol Summary: HaCaT derived cell line KeratinoSens were dispensed at 1,500 cells/5uL/well in 1536-well white wall/solid bottom plates using a Multidrop Combi (ThermoFisher Scientific, Waltham, MA) dispenser. After the assay plates were incubated at 37 C/5% CO2 for 5 h, 23 nL of compounds dissolved in DMSO, positive controls or DMSO only was transferred to the assay plate by a pintool workstation (Kalypsys, San Diego, CA). The plates were incubated at 37 C/5% CO2 for 23 h, followed by addition of 1uL/well of CellTiter-Fluor reagent into the assay plates using a Flying Reagent Dispenser (Aurora Discovery, San Diego, CA) for cell viability readout that measures cytotoxicity. After 1 h incubation at 37 C/5% CO2 the fluorescence intensity was measured using a ViewLux (PerkinElmer, Shelton, CT) plate reader.
(In general: Quantitative high-throughput screening tests each substance at several concentrations.)
For the compound `CCNc1cc(O)ccc1C`, the “activity change, negative = cytotoxicity” value is -9.03% (inactive).

Take `CSc1ccc(C(=O)c2[nH]c(=O)[nH]c2C)cc1`: the “activity change, negative = cytotoxicity” value is -1.13% [at 42.5 µM] (inactive).

Consider `CCCCCCCCO[C@@H]1O[C@H](CO)[C@@H](O)[C@H](O)[C@H]1O`, for which the “activity change, negative = cytotoxicity” value was -2.02% (inactive).

On to `CCC(CC)C(C)CCOC(C)=O` (stereo not given), for which the “activity change, negative = cytotoxicity” value is 3.12% (inactive).

`Cc1cc(C)cc(O)c1`: the Potency result is “inactive”.

In the case of `O=c1n(CCCN2CCN(c3cccc(Cl)c3)CC2)nc2ccccn12`, the Potency result was “inactive”.

Turning to `C=C(C)C(=O)OCCCCCCCCCCCCC`, the “activity change, negative = cytotoxicity” value is -11% (inactive).

For the compound `NC(=O)c1ccc([N+](=O)[O-])cc1Cl`, the Potency result is “inactive”.

For the compound `Nc1ccc2c(S(=O)(=O)O)cccc2c1S(=O)(=O)O`, the “activity change, negative = cytotoxicity” value is 10.3% [at 42.5 µM] (inactive).

As to `Cn1ccnc1`, the “activity change, negative = cytotoxicity” value is -2.85% (inactive).

As for `Cc1cc(C)c(C(=O)O)c(C)c1`, the “activity change, negative = cytotoxicity” value was 1.51% (inactive).

On to `O=C(O)/C=C/c1cnc[nH]1`, for which the “activity change, negative = cytotoxicity” value is -1.35% (inactive).

On to `CCOC(=O)c1ccc(O)c(O)c1`, for which the “activity change, negative = cytotoxicity” value was -1.93% [at 42.5 µM] (inactive).

For `CC(=O)c1sc(C)nc1C`, the “activity change, negative = cytotoxicity” value was -1.55% (inactive).

Regarding `c1ccc2c(c1)CCC2`, the “activity change, negative = cytotoxicity” value is 0.418% (inactive).

As to `COc1ccc(OC)c(C(O)CNC(=O)CN)c1` (stereo not given), the Potency result is “inactive”.

On to `O=C1CCC(=O)O1`, for which the “activity change, negative = cytotoxicity” value is -2.07% (inactive).

Consider `CC(=O)c1cc(C)oc1C`, for which the “activity change, negative = cytotoxicity” value was 1.15% (inactive).

For `CC[C@]12CCCN3CCc4c(n(c5ccccc45)[C@@](O)(C(=O)OC)C1)[C@@H]32`, the Potency result is “inactive”.

For the compound `CC(C)CC(=O)OCc1ccccc1`, the “activity change, negative = cytotoxicity” value was 1.84% (inactive).

Consider `[Cl][Eu]([Cl])[Cl]`, for which the “activity change, negative = cytotoxicity” value is 2.83% (inactive).

Turning to `CCCCCCCC(=O)[O-].CCCCCCCC(=O)[O-].[Zn+2]`, the “activity change, negative = cytotoxicity” value was -0.7% [at 42.5 µM] (inactive).

On to `O=C(O)CCC(=O)Nc1ccc(S(=O)(=O)Nc2nccs2)cc1`, for which the “activity change, negative = cytotoxicity” value was 0.528% [at 42.5 µM] (inactive).

For `CC(C)(C)CC(C)(C)c1ccc(O)c(-n2nc3ccccc3n2)c1`, the Potency is 48.6 µM (active).

For the compound `Cc1cccc(N(C)C(=S)Oc2ccc3ccccc3c2)c1`, the “activity change, negative = cytotoxicity” value is 17.5% [at 42.5 µM] (inactive).

On to `CCCCCCOCCOCCO`, for which the Potency result is “inactive”.

As for `COC(=O)c1cc(Cl)c(NC(C)=O)cc1OC`, the “activity change, negative = cytotoxicity” value is 0.538% [at 42.5 µM] (inactive).

On to `CCCC/C=C\CCCCCCCCCC=O`, for which the “activity change, negative = cytotoxicity” value is -1.13% (inactive).

Consider `CC12CCC(C(=O)C1=O)C2(C)C` (stereo not given), for which the “activity change, negative = cytotoxicity” value is 1.43% (inactive).

Consider `CCOC(=O)c1ccc(N)cc1`, for which the Potency entry was “inactive”.

As to `CO[Si](CCCNCCNCCN)(OC)OC`, the “activity change, negative = cytotoxicity” value is -0.993% (inactive).

With `CC1(C)C(=O)N(Br)C(=O)N1Cl`, the “activity change, negative = cytotoxicity” value was 3.6% (inactive).

Take `CCOC(=O)C(C)Oc1ccc(Oc2cnc3cc(Cl)ccc3n2)cc1` (stereo not given): the Potency result was “inactive”.

As for `CCCC(=O)OCC(COC(=O)CCC)OC(=O)CCC`, the “activity change, negative = cytotoxicity” value was -1.49% (inactive).

On to `O=C1c2cccc(O)c2C(=O)c2c(O)cccc21`, for which the Potency result is “inactive and 3.35 µM (active)”.

Regarding `C(/C=C/C=C/Nc1ccccc1)=Nc1ccccc1`, the “activity change, negative = cytotoxicity” value was -0.565% (inactive).

For `NCc1ccccc1Sc1ccccc1CO`, the “activity change, negative = cytotoxicity” value is -2.86% [at 42.5 µM] (inactive).

For `Cc1ccc(S(N)(=O)=O)cc1`, the Potency result is “inactive”.

`O=C1C(c2[nH]c3ccc(S(=O)(=O)O)cc3c2O)=Nc2ccc(S(=O)(=O)O)cc21`: the “activity change, negative = cytotoxicity” value was -2.21% (inactive).

With `NCCNCCO`, the “activity change, negative = cytotoxicity” value is -8.29% (inactive).
